Experimental data published in PubChem BioAssay (Tox21).
Values without a mark were called inactive. The source made the active and inactive calls. Calls come from the whole dose curve; as a rule, active = well fitted curve in the direction sought with a large enough effect in the repeat runs; inconclusive = weak or mixed curves; inactive = flat fitted curve, though single readings scatter.
% is set by controls: 0 for no effect and ±100 for the full control effect.

Assay: qHTS assay to test for compound auto fluorescence at 535 nm (green) in HEK293 cell free culture (AID 720682)
Conditions: cell-free medium, green autofluorescence 485/535 nm, active compounds read high; series mostly up to 91.3 µM
From the text: U.S. Tox21 Program National Center for Advancing Translational Sciences [NCATS] NIH Chemical Genomics Center [NCGC] U.S. Environmental Protection Agency [EPA] National Institutes of Environmental Health Sciences [NIEHS] National Toxicology Program [NTP] U.S. Food and Drug Administration [FDA] Tox21 Assay Overview: Compound auto fluorescence often interferes with screening of the compound library against various biological targets and signaling pathways. Some of these compounds may have fluorophoric properties. Such properties may interfere with the assay outputs resulting in false positives and/or negatives. To decrease such complications and ensure the compound activities are relevant in terms of biological response, the Tox21 10K compound library was screened for auto fluorescence. From the fluorophores used as reporter signals in our screening assays, the auto fluorescence equivalencies of compounds against three fluorophores have been evaluated: Triamterene, Fluorescein and Rose Bengal sodium for blue, green and red fluorescence, respectively. The fluorescence intensities were measured using Excitation/Emission wavelengths at 405/460nm, 485/535nm and 540/590nm for blue, green and red labels, respectively. This assay includes the green fluorescence data.
Tox21 Assay Protocol Summary: 5 uL of culture medium (DMEM containing 10% FBS) per well was dispensed into black wall/clear bottom 1536-well plates using a Multidrop Combi Dispenser (ThermoFisher Scientific, Waltham, MA). After 23 nL compound or DMSO vehicle was transferred into assay plate by a pintool work station (Kalypsys, San Diego, CA), fluorescence intensities in the assay plates were measured by an Envision (PerkinElmer, Shelton, CT) plate reader using three labels for measuring blue, green and red fluorescence at […] 460, 535 and 590nm respectively.
For `c1ccc(N=NNc2ccccc2)cc1`, the outcome was “inactive”.
For `COP(=S)(NC(C)C)Oc1ccc(C)cc1[N+](=O)[O-]` (stereo not given), the outcome was “inactive”.
For `CC(C)C(Nc1ccc(C(F)(F)F)cc1Cl)C(=O)OC(C#N)c1cccc(Oc2ccccc2)c1` (stereo not given), the outcome was “inactive”.
For `ClC(Cl)C(Cl)(Cl)Cl`, the outcome was “inactive”.
For `CC(C)NCC(O)c1ccccc1Cl` (stereo not given), the outcome was “inactive”.
With `CC(=O)C(Cl)C(=O)N(C)C` (stereo not given) the outcome was “inactive”.
In the case of `CN/C(=N\[N+](=O)[O-])NCc1cnc(Cl)s1`, the outcome is reported as “inactive”.
For `CCC(OC(C)=O)C(CC(C)NC)(c1ccccc1)c1ccccc1` (stereo not given), the outcome was “inactive”.
With `C[N+]1(C)[C@@H]2CC[C@H]1CC(OC(=O)C(CO)c1ccccc1)C2` (stereo not given in full) the outcome was “inactive”.
For `CCCCCON=O`, the outcome was “inactive”.
For `CSSC`, the outcome was “inactive”.
In the case of `CCCCC(CC)COC(=O)c1ccccc1C(=O)OCC(CC)CCCC` (stereo not given), the outcome is reported as “inactive”.
For `O=S(=O)(O)F`, the outcome was “inactive”.
For `Oc1ccc2[nH]cc(CCCCN3CC=C(c4ccccc4)CC3)c2c1`, the outcome was “inactive”.
With `C[C@]12C/C(=C/O)C(=O)C[C@@H]1CC[C@@H]1[C@@H]2CC[C@@]2(C)[C@H]1CC[C@]2(C)O` the outcome was “inactive”.
In the case of `COC(=O)c1ccccc1S(=O)(=O)NC(=O)Nc1nc(C)nc(OC)n1`, the outcome is reported as “inactive”.
With `CN=C=O` the outcome was “inactive”.
In the case of `CN1[C@@H]2CC[C@H]1CC(O)C2` (stereo not given in full), the outcome is reported as “inactive”.
For `CO/N=C(\C(=O)OC)c1ccccc1CO/N=C(\C)c1cccc(C(F)(F)F)c1`, the outcome was “inactive”.
For `Cc1ccc2cc3c(ccc4ccccc43)c3c2c1CC3`, the outcome was “inactive”.
In the case of `CCCCC/C=C\C/C=C\C/C=C\C/C=C\CCCC(=O)NCC(=O)O`, the activity change is reported as 0.0424% [at 3.72 µM].
For `Oc1ccc(Cl)c(Cl)c1`, the outcome was “inactive”.
For `Cc1cccc(Cc2cnc[nH]2)c1C`, the outcome was “inactive”.
In the case of `CN1CCc2cc(Cl)c(O)cc2[C@H]2c3ccccc3CC[C@@H]21`, the outcome is reported as “inactive”.
With `O=[N+]([O-])c1ccc(Cl)c(Cl)c1Cl` the outcome was “inactive”.
With `CCOP(=O)(Sc1ccccc1)Sc1ccccc1` the outcome was “inactive”.
In the case of `O=[N+]([O-])[O-].[Tl+]`, the outcome is reported as “inactive”.
For `CC(C)Br`, the outcome was “inactive”.
With `Cc1ccc(C)c2ccccc12` the outcome was “inactive”.
With `CC(C)=CC1C(C(=O)OC(C#N)c2cccc(Oc3ccccc3)c2)C1(C)C` (stereo not given) the outcome was “inactive”.
For `Cc1cc(C2CC2)nc(Nc2ccccc2)n1`, the outcome was “inactive”.
In the case of `O=S1OCC2C(CO1)C1(Cl)C(Cl)=C(Cl)C2(Cl)C1(Cl)Cl` (stereo not given), the outcome is reported as “inactive”.
In the case of `CSC1=N[C@@](C)(c2ccccc2)C(=O)N1Nc1ccccc1`, the outcome is reported as “inactive”.
In the case of `C=C(C)C(=O)[O][Sn]([CH2]CCC)([CH2]CCC)[CH2]CCC`, the outcome is reported as “inactive”.
For `COC(=O)C(C)N(C(=O)c1ccco1)c1c(C)cccc1C` (stereo not given), the outcome was “inactive”.
In the case of `CN1C(=O)[C@@H](NC(=O)c2cc3ccccc3[nH]2)N=C(c2ccccc2)c2ccccc21`, the outcome is reported as “inactive”.
With `CCOC(=O)Cc1ccccc1` the outcome was “inactive”.
In the case of `O=C(N[C@H]1N=C(c2ccccc2F)c2cccc3c2N(CC3)C1=O)c1cc2ccccc2[nH]1`, the outcome is reported as “inactive”.
In the case of `c1cc[n+]2c(c1)-c1cccc[n+]1CC2`, the outcome is reported as “inactive”.
In the case of `O=C(O)[C@H](O)[C@@H](O)C(=O)O`, the outcome is reported as “inactive”.
